# Compound activity from PubChem BioAssay.
# Only some compounds are listed: those with a hit (about 32% of all), similar ones and a draw of the others.
# CYP2C19 inh – blockers of cytochrome P450 2C19 activity – biochemical, luminescence, ADME assay, primary screen | CYP2C19 Supersomes, luciferin-H EGE luminescence, 30 min | inhibition, % at 5 µM | 21% of 96,000 active | AID 778, 2007;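 active = CYP2C19 inhibition above a set limit at 5 µM in the primary screen, cut at about 50% in these data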;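 also: plate controls were negative control wells for no effect and 2.5 mM tranylcypromine positive control for full effect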
# CYP2C9 activ – human CYP2C9 activators, primary screen, biochemical, luminescence; Cytochrome P450 2C9 (Homo sapiens), P11712; recombinant CYP2C9, luciferin-H conversion; active compounds read high; factor 1 = untreated enzyme, 0 = blocked; activation factor at 5 µM; 1.4% of 96,000 active;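 active = activation factor of 2 or more for CYP2C9 at a 5 µM dose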;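 also: 0 = sulfaphenazole-blocked wells and 1 = vehicle-only wells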
# Target sequence (P11712 whole entry, looked up): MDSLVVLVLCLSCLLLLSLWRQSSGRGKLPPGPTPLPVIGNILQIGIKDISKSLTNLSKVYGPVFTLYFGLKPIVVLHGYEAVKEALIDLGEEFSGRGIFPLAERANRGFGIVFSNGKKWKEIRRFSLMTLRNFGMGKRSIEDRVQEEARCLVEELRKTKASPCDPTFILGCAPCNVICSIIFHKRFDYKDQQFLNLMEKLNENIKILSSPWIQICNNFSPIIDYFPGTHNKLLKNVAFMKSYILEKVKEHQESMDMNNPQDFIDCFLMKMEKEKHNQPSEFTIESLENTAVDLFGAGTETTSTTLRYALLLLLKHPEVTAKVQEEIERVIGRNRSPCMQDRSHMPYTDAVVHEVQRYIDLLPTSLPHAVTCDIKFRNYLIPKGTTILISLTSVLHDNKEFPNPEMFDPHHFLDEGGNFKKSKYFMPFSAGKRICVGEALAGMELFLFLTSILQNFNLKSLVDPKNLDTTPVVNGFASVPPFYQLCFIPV
# PostGolgi yeast – phenotypic screen on post-Golgi transport, primary screen | post-Golgi transport phenotypic cell assay | inhibition, % at 10 µM | 0.9% of 98,000 active;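 also: yeast cells grown in 1536-well plates; yeast grown about 18 h at 30C before absorbance read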
# CYP2C19 activ – human CYP2C19 activators, primary screen, biochemical, luminescence; Cytochrome P450 2C19 (Homo sapiens), P33261; recombinant CYP2C19, luciferin-H EGE luminescence; active compounds read high; 0 = fully inhibited enzyme, 1 = untreated enzyme; activation factor at 5 µM; 96,000 tested, under 10 active; AID 1025, 2008;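 active = activation factor of at least 2 at 5 µM in the primary screen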;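 also: 0 = wells with 2.5 mM tranylcypromine and 1 = vehicle-only wells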
# CYP2C9 inh – blockers of cytochrome P450 2C9 activity – biochemical, luminescence, ADME assay, primary screen. P11712. CYP2C9 Supersomes, luciferin-H conversion. inhibition, % at 5 µM. 20% of 96,000 active;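 active = blocking of liver enzyme CYP2C9 beyond about 50% at 5 µM, limit read from the data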
# PostGolgi ctrl – growth inhibition of yeast control strain, primary screen, counter-screen for post-Golgi transport modulator project; efflux-deficient yeast background strain, growth absorbance A615, 16 h; 5% of 98,000 active; inhibition, % at 10 µM; AID 738, 2007
# * hit, by the source's call; x = no result given. Rule as the data show it, unless noted: active = inhibition above about 30%; inactive = the rest.
SMILES,CYP2C19 inh,CYP2C9 activ,PostGolgi yeast,CYP2C19 activ,CYP2C9 inh,PostGolgi ctrl
COC(=O)c1cc(NC(=O)CN(c2ccccc2OC)S(=O)(=O)c2ccccc2)ccc1Cl,52*,0,-4,0.5,97*,17
O=C(Cn1[nH]c(=O)c2ccccc2c1=O)OCC(=O)N1CCCc2ccccc21,51*,0.6,1,0.5,43,11
O=C(NC1CCCC1)C(Cc1ccccc1)n1cccc1 (stereo not given),24,0.6,0,0.8,35,12
CN1CCN(/C(=N\S(=O)(=O)c2ccc(F)cc2)c2ccccc2)CC1,-9,1.2,9,1.1,-19,0
CC(C)CC(=O)c1c[nH]c(C(=O)NCC2CCCO2)c1 (stereo not given),-12,1.2,-5,1.1,-17,-11
CC(C)OCCCNC(=O)c1ccc(N(C)S(C)(=O)=O)cc1,x,x,-14,x,x,3
O=C(CC(=O)N/N=C\c1c(Cl)cccc1Cl)NCc1ccccc1,86*,0.6,-2,0.1,41,5
Cc1nc2ncnn2c(C)c1CCC(=O)NCc1ccccc1,-3,1,3,1,4,28
COc1ccc2[nH]c(=O)c(CN(C(=O)NC3CCCCC3)C3CCCC3)cc2c1,18,0.7,2,0.8,31,0
CCOc1ccc(CCNC(=O)C2CCN(c3nnc(-n4cccc4)s3)CC2)cc1OCC,43,0.2,-9,0.6,82*,2
Cc1ccc2cccc(Oc3nnnn3-c3ccccc3)c2n1,95*,1,18,0.1,1,30*
Cn1nnnc1SCc1c(F)cccc1F,26,1,7,0.7,1,-3
COc1ccc2c(c1)c(C(C)=O)c(C)n2-c1ccccc1,97*,0.1,0,0,88*,22
Cc1cc(C(=O)CSc2nc3ccc(Cl)cc3[nH]2)c(C)n1C,94*,0.1,55*,0.1,93*,84*
Cc1ccc(NC(=O)N2C(=O)C3(OCCO3)c3ccccc32)cc1,60*,1,-19,0.4,-4,12
Cc1cc(=O)[nH]c(SCc2nc3ccccc3n2Cc2ccccc2)n1,24,0.6,-1,0.8,44,-12
N#CC1=C(N)Oc2cc3ccccc3cc2C1c1cccnc1 (stereo not given),66*,0.2,-1,0.3,82*,8
N#Cc1nc(-c2ccccc2F)oc1NC1CCCCC1,33,0.7,3,0.7,28,x
CC(C)N(Cc1nc(-c2ccccc2)no1)C(=O)CSc1ccccc1,92*,0.2,-7,0.1,79*,26
COc1ccc(OC)c(N/C(C)=C/C(=O)c2ccc(C)o2)c1,6,1,-1,0.9,-5,14
Cc1ccc(/C=N/n2nnnc2N)o1,6,1,-6,0.9,-1,3
O=C(COc1ccc(Cl)cc1)NCCSCc1cccc(Cl)c1,45,0.7,5,0.6,28,39*
Cc1ccc2cc(C(c3nnnn3C(C)(C)C)N3CCCC3)c(=O)[nH]c2c1C (stereo not given),18,0.7,x,0.8,30,x
O=c1[nH]c(=O)n(C2CCCO2)cc1Br (stereo not given),-2,1,-1,1,2,-5
COc1cccc(-c2cc(N)nn2C(=O)Nc2ccc(Cl)cc2)c1,-7,0.8,5,1.1,25,15
SMILES,CYP2C19 inh,CYP2C9 activ,PostGolgi yeast,CYP2C19 activ,CYP2C9 inh,PostGolgi ctrl
Cc1nc2ncnn2c(C)c1CCC(=O)N1CC(C)CC(C)C1 (stereo not given),5,1.1,10,0.9,-6,-2
CCN(CC)CCOc1ncnc2c1oc1ccccc12,66*,0.6,2,0.3,43,-8
Cc1cc(NC(=O)NC(=O)c2ccc(F)cc2F)n[nH]1,28,1,-2,0.7,-4,4
Cc1ccc(OCC(=O)N/N=C\c2c(C)n(C)c3ccccc23)c([N+](=O)[O-])c1,33,0.6,-1,0.7,37,54*
CCOc1ccccc1-n1c(SCC(=O)NC2CCCC2)nnc1-c1ccoc1C,68*,0.3,13,0.3,74*,11
CC(C)(C)c1cc(C(=O)NCc2ccco2)ccn1,-5,1.1,1,1,-12,17
CCN(CCO)Cc1csc2ccc(Br)cc12,38,1.3,-2,0.6,-28,3
CN(CC(CC(=O)O)c1ccccc1)S(=O)(=O)c1ccc(Br)cc1 (stereo not given),2,1.1,3,1,-12,-5
Nc1cc(=O)[nH]c(SCc2nnc(-c3ccccc3)o2)n1,-12,1,1,1.1,-3,4
COC(=O)c1ccccc1NC(=O)C1CCCN(S(=O)(=O)c2ccc(OC)cc2)C1 (stereo not given),54*,0.3,1,0.5,73*,12
COCc1cc(C)nc(N2CCN(c3ccccc3)CC2)c1C#N,69*,2.4*,x,0.3,-139,x
CSc1ccc(S(=O)(=O)NCCOc2ccccc2C)cc1,63*,1.2,-5,0.4,-16,9
CNC(=O)N(C1=NCC(C)(C)S1)c1ccc(F)c(Cl)c1,91*,0.5,3,0.1,51*,22
CN1CCN(C(=S)NCCc2ccccc2)CC1,64*,1,11,0.4,-4,-2
CC(CC(=O)O)CC(=O)Nc1ccccc1C(=O)O (stereo not given),-18,1.2,-5,1.2,-18,12
COc1ccc(OC)c(S(=O)(=O)NCc2cn3c(C)csc3n2)c1,-1,1.2,-8,1,-19,-4
CCOC(=O)c1cccc(NC(=O)CNC(=O)C2CCCCC2)c1,30,0.6,0,0.7,40,-1
CCOC(=O)c1c(NC(=O)CC)sc(C(C)=O)c1C,69*,0.2,18,0.3,77*,4
O=C(Nc1cccc(OC(F)(F)F)c1)c1ccc(Br)o1,89*,0.8,18,0.1,16,9
CC(C)C(C)NC(=O)CSc1nc2scc(-c3ccco3)c2c(=O)n1-c1ccccc1 (stereo not given),3,0.6,-1,1,37,20
